# TRPV1 potentiator: potentiators of human vanilloid receptor 1 (TRPV1). AID 540277. hit rate 0.02% among 320,000. TRPV1-expressing cells, Fluo-8 calcium influx, capsaicin EC20 potentiation. Q8NER1. potentiation, % at 8.33 µM; in the data active = potentiation above about 80%; inconclusive = between about 30% and that limit; also: 0% is about no effect
# Target sequence (Q8NER1 whole entry, looked up): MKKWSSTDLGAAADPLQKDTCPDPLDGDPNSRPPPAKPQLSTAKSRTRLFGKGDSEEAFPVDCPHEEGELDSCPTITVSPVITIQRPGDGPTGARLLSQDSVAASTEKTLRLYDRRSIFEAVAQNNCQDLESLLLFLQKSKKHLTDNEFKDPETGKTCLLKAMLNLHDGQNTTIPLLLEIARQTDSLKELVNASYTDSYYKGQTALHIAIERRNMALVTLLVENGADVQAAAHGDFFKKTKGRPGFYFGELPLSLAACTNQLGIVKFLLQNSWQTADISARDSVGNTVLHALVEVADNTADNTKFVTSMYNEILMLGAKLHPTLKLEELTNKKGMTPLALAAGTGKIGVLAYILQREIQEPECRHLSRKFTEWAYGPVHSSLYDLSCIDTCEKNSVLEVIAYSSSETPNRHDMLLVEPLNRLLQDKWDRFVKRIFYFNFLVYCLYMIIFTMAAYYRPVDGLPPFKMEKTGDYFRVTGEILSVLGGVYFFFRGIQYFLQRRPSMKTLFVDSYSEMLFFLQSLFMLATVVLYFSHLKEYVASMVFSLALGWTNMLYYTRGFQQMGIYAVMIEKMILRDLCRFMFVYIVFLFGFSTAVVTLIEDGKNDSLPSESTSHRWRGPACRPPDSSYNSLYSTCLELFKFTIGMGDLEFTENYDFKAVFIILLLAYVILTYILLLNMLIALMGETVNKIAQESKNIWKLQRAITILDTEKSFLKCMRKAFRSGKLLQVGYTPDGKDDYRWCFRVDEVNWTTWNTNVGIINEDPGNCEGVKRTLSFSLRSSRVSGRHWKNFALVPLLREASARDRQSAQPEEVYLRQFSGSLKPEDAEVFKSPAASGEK
#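 TRPV1-expressing cells were cultured overnight at 35.5C and loaded with Fluo-8 calcium dye for 40 to 90 min at room temperature. After a 10 s baseline, compound was added and calcium influx was read kinetically for 3 min (ex 480/em 520 nm).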
# ClpP mod: qHTS Assay for Activators of ClpP; hit rate 1.9% among 340,000; Potency, µM (highest dose often 57.5 µM), inactives show at the highest dose activity change, negative = active; purified B. subtilis ClpP, FRET peptide cleavage, 20 min; ATP-dependent Clp protease proteolytic subunit (Bacillus subtilis (strain 168)), P80244; AID 651965, 2013; active = well fitted falling curve with a large enough effect; inconclusive = small, poorly fitted or top-dose-only effect; inactive = no such curve, though single readings can be large or run the other way; also: potency is read from the fitted curve at half-maximal effect; the source files actives as falling curves though it sought activators and does not explain the sign; nearly all actives have a fitted effect of over 65% in size
#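 FRET quenching reversal measured ClpP activation: 10 microg/mL B. subtilis ClpP at pH 8 with the FRET-FV decapeptide, read at 430 nm after 320 nm excitation. The 20-min minus 0-min signal was scaled between DMSO/no-enzyme wells and ADEP (5.8 microM final).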
# KCNH2 WT inh: KCNH2 (human, wildtype) channel inhibition. hit rate 0.37% among 340,000. U2OS, BacMam KCNH2, thallium flux FluxOr; stronger effect = lower value. activity change, % at 1.84 µM;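 active = maximum activity change below -70%; inconclusive = maximum activity change between -70% and -50%; inactive = maximum activity change above -50%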; also: % is scaled to controls: 0 for no effect and ±100 for the full control effect
#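 U2OS cells were transduced with wild-type KCNH2 virus (2.03 x 10^8 / mL) for 4 h at room temperature, then cultured overnight at 37 C. Thallium flux was read with FluxOr dye. Rate constants were normalized to DMSO controls.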
# TRPV1 ag: agonists of human vanilloid receptor 1 (TRPV1) | Q8NER1 | hit rate 0.19% among 320,000 | activation, % at 8.33 µM | TRPV1-expressing cells, Fluo-8 calcium influx, agonist mode; in the data active = activation above about 80%; inconclusive = between about 30% and that limit; also: 0% is about no effect
#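 Cells expressing TRPV1 were dye-loaded with Fluo-8 and read kinetically: 10 s baseline, 3 min after compound (agonist portion), then 2 min after EC20 capsaicin (allosteric enhancer portion). Calcium-bound dye fluorescence at 480/520 nm.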
# KCNH2 3.1 inh: KCNH2 3.1 (human) potassium channel inhibition. hit rate 0.95% among 340,000. U2OS KCNH2 3.1, thallium flux FluxOr; stronger effect = lower value. AID 720553. activity change, % (tested at about 1.8 µM);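 active = maximum activity change below -70%; inconclusive = maximum activity change from -70% to -50%; inactive = maximum activity change above -50%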;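 also: thallium influx rate constant from kinetic fluorescence after stimulation buffer; % is scaled to controls: 0 for no effect and ±100 for the full control effect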
#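 Measured as rate of thallium-driven FluxOr signal in transduced U2OS cells carrying the 3.1 channel, read kinetically for 2 min upon stimulation; values are rate constants scaled to DMSO control wells.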
# p53 reactivation: mutant p53 re-activation in reporter cells. H1299 p53-A138V BP100-luciferase reporter, luminescence, 24 h. Potency, µM (titrated, usually from 92.2 µM), for inactives: at the top dose activity change, positive = activation, most hits filed as activators. hit rate 0.063% among 320,000; active = well fitted activation curve with a large enough effect; inconclusive = small, poorly fitted or top-dose-only effect; inactive = no such curve, though single readings can be large or run the other way; also: potency is read from the fitted curve at half-maximal effect; % of control where 0% means no effect; nearly all actives have a fitted effect of over 45% in size
#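 p53-null H1299 cells stably carrying temperature-sensitive p53-A138V and a BP100-luciferase reporter were pinned with compounds (4-point, 1:5 series) and held 24 hrs at 37 deg C. Luminescence was read 10 min after detection reagent.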
# An asterisk follows results filed as active; ? = inconclusive; · = not tested or not shown; ! = repeats disagree. Shown are actives, neighbours in structure and some others; about 2.6% of the full set was active somewhere.
SMILES,TRPV1 potentiator,ClpP mod,KCNH2 WT inh,TRPV1 ag,KCNH2 3.1 inh,p53 reactivation
O=C(NCc1cnc2ccccn12)C1CCC(=O)N(Cc2ccccc2F)C1 (stereo not drawn),2.1,31.6µM*,8.6,-5.6,-1.2,-4.4%
COc1cc(NC(=O)c2ccc3c(SCC(=O)O)c4c(nc3c2)CCCC4)cc(OC)c1OC,2.3,0.4%,·,0.9,-77.1*,8.8%
CN1CC=C2C(C#N)=C(N)C(C#N)(C#N)C(c3ccsc3)C2C1 (stereo not drawn),17.9,?,2.2,2.0,-4.3,24.8%
COc1cc(NC(=O)c2cc3cc4ccc(OC)c(Cl)c4nc3s2)cc(OC)c1,·,-4.4%,·,·,·,·
CC(C)OC(=O)c1c(NC(=O)c2ccco2)sc2c1CCCCC2,-2.0,28.2µM*,-18.0,18.5,-20.7,6.0%
Cc1cc(C)cc(Oc2coc3c(CN(C)C)c(O)ccc3c2=O)c1,-28.8,0.0%,13.4,3.4,-3.4,3.2%
COc1cc2nc(N3CCCN(C)CC3)nc(Nc3ccncc3)c2cc1OC,·,4.3%,·,·,·,·
COC(=O)c1[nH]c2ccccc2c1NC(=O)Oc1ccccc1,·,28.2µM*,4.9,·,3.0,17.9%
Cc1ccc2nc(SCC(=O)Nc3nonc3N)[nH]c2c1,2.4,-1.1%,-9.1,3.1,7.6,0.3%
COc1ccc(OC)c(CN2CCN(CC(=O)Nc3ccccc3C(=O)NC3CC3)CC2)c1,1.3,-3.2%,-78.8*,3.6,-70.1*,7.0%
CCOc1ccc(-n2nc(CO)c(C(=O)NCCCc3ccccc3)n2)cc1,·,12.6µM*,·,·,·,·
Cc1cc2nn(-c3cccc4ccccc34)nc2cc1NC(=O)c1cccs1,3.9,14.1µM*,-0.7,-1.0,-13.1,1.6%
COc1cc(SC)ccc1C(=O)Nc1ccc(C)cc1C,23.8,38.2%,-4.4,-3.2,-82.2*,?
CN1c2c(nc(N)[nH]c2=O)NCC1CNc1ccc(C(=O)NC(CCC(=O)O)C(=O)O)cc1 (stereo not drawn),·,-0.7%,·,·,·,·
O=C(CCCCn1c(=O)c2ccccc2n(CC(=O)Nc2cccc(F)c2)c1=O)NCCc1ccccc1,·,0.0%,·,·,·,·
Cc1ccc(C(C)NC(=O)c2cccs2)cc1 (stereo not drawn),·,·,0.6,·,0.6,·
COc1ccc(NC(=O)Nc2cccc(-c3cn4cccnc4n3)c2)cc1,·,-21.1%,·,·,·,·
CCCn1c(C)nc2c(c1=O)c1nc3ccccc3nc1n2CCC1=CCCCC1,-4.6,31.6µM*,-7.5,7.5,-6.5,-7.3%
COc1cc(CN(C)C(C)C(=O)Nc2ccc([N+](=O)[O-])cc2Cl)ccc1OC(F)F (stereo not drawn),-10.5,-2.2%,-95.0*,-4.0,?,-7.4%
O=C(Nc1ccc2nc(-c3cccs3)c(-c3cccs3)nc2c1)N1CCCCC1,·,-10.6%,·,·,·,·
Cc1cc(C)c(S(=O)(=O)Nc2cc(-c3cn4ccccc4n3)ccc2C)cc1C,·,4.6%,·,·,·,·
C=C1C=C(C(F)F)n2ncc(C(=O)NCCc3ccc(Cl)cc3)c2N1,·,-0.5%,·,·,·,·
Cc1[nH]n2c(=O)c3c(nc2c1-c1ccc(F)cc1)CCCC3,5.4,·,-2.2,10.1,-6.0,-1.9%
Cc1ccc(-n2ncc(C(=O)NCc3ccccc3)c2C2CCN(C(=O)OC(C)(C)C)CC2)cc1,·,0.1%,·,·,·,·
Cc1cccc(C(=O)N[C@H](C(=O)Nc2ccc(S(=O)(=O)NC3=NCCCCC3)cc2)C(C)C)c1,6.5,35.5µM*,-22.4,-5.8,-2.7,-0.8%
COC(=O)c1ccc(Cn2cnc3c(sc4nc(N5CCOCC5)c5c(c43)CCCC5)c2=O)o1,-18.4,28.2µM*,3.3,2.0,11.1,4.5%
Oc1ccc(N2CCN(c3ccnc4cc(Cl)ccc34)CC2)cc1,-14.1,·,-2.3,0.1,-46.1,-16.1%
COC(=O)CC(c1ccc(OC)c(OC)c1)c1ccc(OC)c(OC)c1,-7.4,·,-211.9*,1.1,-5.2,-1.7%
Cc1ccc(CSc2ncnc3c2cnn3-c2ccccc2)cc1,14.5,25.1µM*,-2.1,-2.0,0.9,5.2%
CCOC(=O)c1cc2c(ccn2C)n1Cc1ccccc1Cl,4.4,-25.5%,·,11.1,-88.6*,-3.7%
